Compound activity (PubChem BioAssay)
BRCA1 expr up = BRCA1 expression activation; MCF7-BRCA1-FFLuc reporter, luminescence, 48 h; response scale: scaled: vehicle 0%, 10 µM genistein 100%; Potency, µM (highest dose often 46.1 µM), for inactives: at the highest dose activation, usual class: activators; hit rate 1.1% among 380,000; AID 624202; further: potency means the concentration at half of the fitted maximal effect; nearly all actives have a fitted effect of over 80% in size
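Luminescence from a BRCA1-driven firefly luciferase in MCF7 cells was read after 48 h compound exposure at 37 C. Data normalized against DMSO and a 10microM genistein activation control, then curve-fitted across the titration.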
PTHR1 agonist = PTHR1 (human) receptor agonism. hit rate 0.075% among 410,000. Potency, µM (highest dose often 115 µM), without a hit: top-dose activation, most hits filed as activators. HEK293 GP2 PTHR1 cells, GloSensor cAMP luminescence, 1 h. Q03431; further: potency means the concentration at half of the fitted maximal effect; nearly all actives have a fitted effect of over 55% in size
Target sequence (Q03431 whole entry, looked up): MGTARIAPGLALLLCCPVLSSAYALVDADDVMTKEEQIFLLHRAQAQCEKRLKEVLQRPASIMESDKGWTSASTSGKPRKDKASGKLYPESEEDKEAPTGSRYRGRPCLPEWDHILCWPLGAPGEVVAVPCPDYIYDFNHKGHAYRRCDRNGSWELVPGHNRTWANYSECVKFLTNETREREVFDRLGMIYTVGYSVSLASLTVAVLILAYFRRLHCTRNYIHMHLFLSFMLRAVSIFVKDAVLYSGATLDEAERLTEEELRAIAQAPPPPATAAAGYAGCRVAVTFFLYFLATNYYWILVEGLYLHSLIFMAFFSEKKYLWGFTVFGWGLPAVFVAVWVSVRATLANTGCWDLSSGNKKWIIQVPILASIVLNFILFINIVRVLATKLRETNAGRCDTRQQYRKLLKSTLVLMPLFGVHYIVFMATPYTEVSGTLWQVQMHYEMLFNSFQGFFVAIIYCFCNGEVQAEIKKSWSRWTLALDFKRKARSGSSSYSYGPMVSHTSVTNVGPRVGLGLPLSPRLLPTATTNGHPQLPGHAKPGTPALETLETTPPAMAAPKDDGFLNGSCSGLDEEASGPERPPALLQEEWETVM
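HEK-293-derived GP2 cells expressing PTHR1 and a GloSensor cAMP reporter, 3,000/well, plated overnight, given luciferin plus IBMX (each 0.5 mM as added) for 1 h at 37 °C, then compound for 1 h at 37 °C. Luminescence was read after 15 min at room temperature.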
Mito fusion yeast = blocks mitochondrial division or promotes mitochondrial fusion; AID 485298; hit rate 0.23% among 320,000; Potency, µM (doses to about 46.1 µM), for inactives: at the top dose growth rescue (activation), actives largely listed as activators; S. cerevisiae fusion-defective mutant growth rescue, CellTiterGlo 48 h; further: potency means the concentration at half of the fitted maximal effect; % of control where 0% means no effect; nearly all actives have a fitted effect of over 45% in size
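S. cerevisiae fusion-defective temperature-sensitive mutants (e.g. fzo1-1, mgm1-5) grown 48 h at 37C in YPEG (ethanol/glycerol non-fermentable) medium with 23 nl compound per well; growth rescue read as CellTiterGlo luminescence.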
TCR act = T cell receptor activation. primary human leukocytes, anti-CD3, IL-2 HTRF, 48 h. Potency, µM (top dose mostly 9.22 µM), for the others: top-dose activation of IL-2 secretion, most hits filed as activators. 330,000 tested, under 10 active; further: % of control where 0% means no effect
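IL-2 release read by HTRF sandwich (Eu cryptate donor, d2 acceptor, 665 nm emission) after 48 hr exposure of primary human leukocytes to compound together with anti-CD3 beads in the absence of co-stimulatory signals.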
Chronic BCR inh = blocks chronic active B-cell receptor signaling; ABC-DLBCL IkBa-CBG/CBR reporter, luminescence ratio, 4 h; Potency, µM (series often up to 46.1 µM), without a hit: top-dose activity change, negative = inhibition, usual class: inhibitors; hit rate 0.05% among 340,000; AID 493014; active means well fitted inhibition curve with a large enough effect in the signal ratio, with a control signal flat, not every such curve was filed as active; inconclusive means small, poorly fitted or top-dose-only effect, or effect the other way, or a change in a side signal; the % refers to the signal ratio;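 further: potency means the concentration at half of the fitted maximal effect; plate controls were basal doxycycline-induced cells for no effect and cells given 10 µM MG132 for full effect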
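Concentration-response series (up to 46 uM) were applied to TMD8 dual-reporter cells for 4 h at 37C with doxycycline. Green/red ratio, after filter-overlap correction, defined %Activity; red signal alone was normalised to basal cells and zero luminescence.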
IL2 activator = activators of IL-2; IL-2 activation reporter assay, cell-based qHTS; stimulated with anti-CD3/CD4/CD28 beads; in transgenic mouse T cells; activation, % (series mostly up to about 46 µM); hit rate 0.065% among 360,000; AID 652025; in the data active means activation above about 50%; inconclusive means mostly about 30% to 49%; further: 0% is about no effect
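Quantitative HTS in unstimulated transgenic mouse T cells, with memory T cells as non-tolerant control and PMA/ionomycin as tolerance-bypass control. Compound pretreatment lasted 60 minutes before 18 h bead stimulation; EGFP/DsRed fluorescence read.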
Numbers without * were called inactive; [ ] = remark or other dose. This is a sample that favours compounds with a hit; in the whole collection about 1.3% have one here. Unless noted, the call rests on the fitted dose curve; in most records, active means well fitted curve in the direction sought with a large enough effect; inconclusive means small, poorly fitted or top-dose-only effect, or another doubt; inactive means no such curve, though single readings can be large; an effect the other way counts as inactive or inconclusive.

Cc1ccc(C(=O)Nc2ccc3c(c2)nc(CCNC(=O)c2ccco2)n3C)cc1 was read as BRCA1 expr up 7.08µM*, PTHR1 agonist -76.7%, Mito fusion yeast -0.4%, TCR act 1.6%, Chronic BCR inh 0.2% and IL2 activator -1.4.
For CN(C(=O)CSc1nncn2c1cc1occc12)c1ccccc1 the results were PTHR1 agonist -10.3%.
COc1ccc(Nc2nc3ccccc3s2)cc1 was read as BRCA1 expr up 5.01µM*, PTHR1 agonist -25.6%, Mito fusion yeast -9.5%, TCR act 7.1%, Chronic BCR inh inconclusive and IL2 activator 0.6.
For CN(Cc1c(F)cccc1Cl)C(=O)c1ccc(NS(=O)(=O)c2ccc3[nH]c(=O)[nH]c3c2)cc1 the results were BRCA1 expr up -6.6%, PTHR1 agonist -23.0%, Mito fusion yeast 7.1%, TCR act -3.4%, Chronic BCR inh 8.5% and IL2 activator 0.7.
`Cc1ccc(-c2cc3ncc(C#N)c(N)n3n2)cc1` gave BRCA1 expr up 8.91µM*, PTHR1 agonist inactive, Mito fusion yeast 1.8%, TCR act -0.3%, Chronic BCR inh 14.7% and IL2 activator 0.1.
Screening N#C/C(=C\c1cccs1)C(=O)Nc1nccs1 returned BRCA1 expr up 14.1µM*, PTHR1 agonist -31.9%, Mito fusion yeast 2.5%, TCR act 1.6%, Chronic BCR inh inconclusive and IL2 activator 1.2.
c1ccc(CSc2nnc(NC3CCCCC3)s2)cc1 was read as BRCA1 expr up 3.55µM*, PTHR1 agonist -29.1% and IL2 activator -1.9.
`O=C(NC1CCCCCC1)c1cc2ccccc2oc1=O` gave BRCA1 expr up 65.6%, PTHR1 agonist -40.0%, Mito fusion yeast -5.2%, TCR act 5.3%, Chronic BCR inh inconclusive and IL2 activator -0.8.
`O=C(NCCCc1ccccc1)c1ccccc1` gave BRCA1 expr up 10µM*, PTHR1 agonist -4.1%, Mito fusion yeast 2.3%, TCR act -2.1%, Chronic BCR inh inconclusive and IL2 activator -0.4.
CCOC(=O)c1cc(C#N)c(SC(C(=O)N2CCCCC2)c2ccccc2)nc1C (stereo not drawn) was read as BRCA1 expr up 15.5%.
Screening O=C(Oc1oc(-c2ccco2)nc1C=Nc1ccccc1)c1ccoc1 returned BRCA1 expr up 27.0%, PTHR1 agonist 12.8%, Mito fusion yeast -0.1%, TCR act 11.0%, Chronic BCR inh inconclusive and IL2 activator -1.8.
Cc1cccc(C(C)C)c1NC(=O)c1ccc(CN(c2ccccc2)S(=O)(=O)c2ccccc2)cc1 was read as BRCA1 expr up -3.5%, PTHR1 agonist -4.5%, Mito fusion yeast 1.5%, TCR act 1.4%[46.1 µM], Chronic BCR inh 7.5% and IL2 activator 1.7.
Screening COC(=O)c1ccn(Cc2ccccc2Cl)n1 returned BRCA1 expr up 12.6µM*, PTHR1 agonist inactive, Mito fusion yeast -3.2%, TCR act 4.0%, Chronic BCR inh inconclusive and IL2 activator 1.9.
For Oc1ccc(/C=C/c2cc(O)cc(O)c2)cc1 the results were BRCA1 expr up 12.6µM*, PTHR1 agonist -45.4%, Mito fusion yeast -30.9%, TCR act 2.0%, Chronic BCR inh inconclusive and IL2 activator -0.3.
CN(C)c1ccc(/C=C/c2nc3ccccc3s2)c(Cl)c1 was read as BRCA1 expr up -66.1%.
